Assay outcomes: PubChem, National Center for Advancing Translational Sciences (NCATS)
Shown is part of a subset that was picked to be rich in hits.
NS1 inh = influenza NS1 inhibition. Potency, µM (top dose mostly 46.1 µM). 270,000 tested, 0.4% active. AID 2326; calls by dose curve; further: actives are rising curves; nearly all actives have a fitted effect of over 50% in size
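Growth recovery, yeast-based: influenza A NS1 expressed in S. cerevisiae causes slow growth, and suppressors are detected by OD600. The parent strain without NS1 is used as positive control.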
AmpC detergent = inhibitors of E. coli AmpC beta-lactamase with detergent; P00811; 370,000 tested, 0.041% active; AmpC hydrolysis of nitrocefin, absorbance 480 nm, 0.01% Triton; Potency, µM (titrated, usually from 114 µM), actives largely listed as inhibitors; further: nearly all actives have a fitted effect of over 25% in size
Target sequence (P00811 whole entry, looked up): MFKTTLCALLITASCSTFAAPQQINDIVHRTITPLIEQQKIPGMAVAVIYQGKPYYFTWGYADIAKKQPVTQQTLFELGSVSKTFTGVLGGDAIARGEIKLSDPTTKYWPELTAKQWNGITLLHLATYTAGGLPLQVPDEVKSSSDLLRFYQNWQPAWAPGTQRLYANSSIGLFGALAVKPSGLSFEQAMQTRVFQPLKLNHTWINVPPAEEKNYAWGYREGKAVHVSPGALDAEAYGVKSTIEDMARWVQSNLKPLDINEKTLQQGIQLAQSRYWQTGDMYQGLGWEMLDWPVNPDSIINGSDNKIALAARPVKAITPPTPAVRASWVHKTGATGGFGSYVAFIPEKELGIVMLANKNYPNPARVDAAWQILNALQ
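20 mM phosphate pH 7.0 + 0.01% (detergent screen) or 0.0001% Triton X-100; 5.3 nM AmpC reagent; cpd preinc 15 min RT; nitrocefin (800 uM stock) to start; A480 q20 s × 4 min; Activity was normalised to no-enzyme and no-compound control wells.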
CHX counter = affects cycloheximide protein synthesis inhibition readout, counter-screen | cell reporter, cycloheximide protein synthesis inhibition counterscreen | max response, % | 300,000 tested, 12% active | AID 2314; in the data active means max response mostly above about 13%, no sharp cut-off; inactive means mostly below about 14%; further: read at 38.3 µM for the half of the compounds with a filed dose
AmpC inh no detg = AmpC beta-lactamase inhibition without detergent. AmpC nitrocefin hydrolysis, absorbance 480 nm, 0.0001% Triton. Potency, µM (doses to about 57.1 µM), hits mostly inhibitors. 330,000 tested, 0.52% active; further: nearly all actives have a fitted effect of over 20% in size
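AmpC (5.3 nM in the dispensed reagent) in 20 mM phosphate pH 7.0 with 0.01% (detergent screen) or 0.0001% Triton X-100 was preincubated with compounds for 15 min at room temperature. Nitrocefin was then added from an 800 uM solution, and hydrolysis was followed at 480 nm.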
Shiga inhibitor = Shiga toxin inhibition; Vero cells, Shiga toxin protein synthesis inhibition reporter; inhibition, % at 38.7 µM; 290,000 tested, 9.2% active; AID 2315; in the data active means inhibition mostly above about 28%, no sharp cut-off; inactive means mostly below about 43%
Each line names hits and unclear results; the compound was inactive in the other large screens; ! = repeats disagree. Unless noted, the call rests on the fitted dose curve; in most records, active means well fitted curve in the direction sought with a large enough effect; inconclusive means small, poorly fitted or top-dose-only effect, or another doubt; inactive means no such curve, though single readings can be large; an effect the other way counts as inactive or inconclusive.

O=C(Cn1c2ncccc2c(=O)n1-c1ccccc1)Nc1cccc(C(F)(F)F)c1	none (no result: NS1 inh, CHX counter, AmpC inh no detg, Shiga inhibitor)
O=C(c1cc(-c2ccccc2)on1)N1CCCCCC1	CHX counter 29, Shiga inhibitor 71
O=S(=O)(c1c(F)cccc1F)N1CCCC2CCCCC21 (stereo not drawn)	none (no result: NS1 inh, CHX counter, Shiga inhibitor)
CCC(C)NC(=S)Nc1ccccc1 (stereo not drawn)	none
CCN(CC)C(=O)COc1c(-c2ccco2)oc2ccccc2c1=O	none
O=C(NS(=O)(=O)Nc1ccccc1)C1=C(N2CCCC2)COC1=O	none (no result: NS1 inh, AmpC detergent, CHX counter, Shiga inhibitor)
CC1(C)CC(NCc2cccc([N+](=O)[O-])c2)CC(C)(C)N1	CHX counter 17
COc1ccc(CCNC(=O)c2sc3cc(C)ccc3c2Cl)cc1	AmpC inh no detg inconclusive
NC(=O)[C@@H]1CCCN1C(=O)c1cc(COc2ccc3c(c2)CCCC3)on1	CHX counter 36, Shiga inhibitor 34
O=C(Nc1ccc(Cl)cc1)C(Cl)C(=O)c1ccccc1 (stereo not drawn)	AmpC detergent inconclusive, CHX counter 18.8
CCN(CC)c1ccc(/C=N/Nc2nc3ccccc3[nH]2)cc1	CHX counter 37.4, Shiga inhibitor 109.9
O=C(NNc1c(Cl)cccc1Cl)c1ccno1	none
Cc1ccccc1NC(=O)/C(C#N)=C/c1ccc(-c2ccc(Cl)c(C(=O)O)c2)o1	NS1 inh inconclusive, CHX counter 11.8
O=C(c1cc(COc2ccc3ncccc3c2)on1)N1CCC[C@H]1CO	CHX counter 34, Shiga inhibitor 56
COC(=O)C(CCSC)NC(=O)c1cn(-c2ccc(OC)cc2)c(=O)c2ccccc12 (stereo not drawn)	none
COC(=O)COc1ccc(Cl)cc1C1Nc2ccccc2C(=O)N1c1ccc(OC)cc1 (stereo not drawn)	none
Cc1ccccc1NC(=S)Nc1cccc2cnccc12	CHX counter 23.8, Shiga inhibitor 53.8 (no result: NS1 inh)
O=C(O)C(=O)/C(=C\c1ccsc1)c1ccc2ccccc2n1	CHX counter 27, Shiga inhibitor 87
Cc1ccc2c(Cl)c(C(=O)Nc3cc(C)on3)sc2c1	CHX counter 31.4, Shiga inhibitor 77.7
Cc1ccc(NC(=O)/C(C#N)=C/c2ccc(C)s2)c(C)c1	CHX counter 40.0
Cc1cc2nc(N=C(N)N)nc(C)c2cc1C	AmpC detergent inconclusive (no result: NS1 inh)
COc1ccc(/C=C2\SC(=S)N(CC(=O)NCCO)C2=O)cc1	CHX counter 21 (no result: NS1 inh)
CC(C)CCc1noc(CN2CCN(c3ccc(Cl)cn3)CC2)n1	none
COC(=O)N1N=C(c2ccc(Br)cc2)CC1(O)C(F)(F)F (stereo not drawn)	CHX counter 47, Shiga inhibitor 40
CCCNC(=O)CS(=O)(=O)Cc1nc(-c2ccccc2C)oc1C	AmpC inh no detg 3.5µM
Cc1ccccc1NC(=O)/C(C#N)=C\c1cn(CC(=O)O)c2ccccc12	none
CCOC(=O)N1N=C(c2ccccc2)CC1(O)C(F)(F)F (stereo not drawn)	CHX counter 49, Shiga inhibitor 101
CCN(CC)C(=O)c1cc(-c2ccc(Br)cc2)on1	CHX counter 47, Shiga inhibitor 90
O=C(c1cc(-c2ccccc2)on1)N1CCC2(CC1)OCCO2	AmpC detergent inconclusive, CHX counter 32, Shiga inhibitor 79 (no result: NS1 inh)
CCC(C)NC(=O)Nc1ccc(Br)cc1 (stereo not drawn)	CHX counter 32, Shiga inhibitor 79 (no result: NS1 inh)
CCCCN(C)C(=O)CCCc1c[nH]c2ccccc12	CHX counter 17, Shiga inhibitor 42
CC(C)(C)NC(=O)Nc1ccc(F)c(Cl)c1	none
COc1cccc(-c2cc(=O)c3cc(NC(C)=O)ccc3[nH]2)c1	none
Cc1ccc(-c2noc(CNC(=O)COc3cc(C)c(Br)c(C)c3)n2)cc1	none (no result: NS1 inh, CHX counter, AmpC inh no detg, Shiga inhibitor)
COc1ccc(NC(=O)C2CC(c3ccccc3Cl)=NO2)cc1 (stereo not drawn)	CHX counter 14
COC(=O)c1cnn(-c2ccc(C(=O)Nc3cccc(C(C)=O)c3)cc2)c1N	AmpC detergent inconclusive (no result: NS1 inh, CHX counter, Shiga inhibitor)
O=C(Nc1ccc(Br)cc1)c1ccccc1CC[N+](=O)[O-]	AmpC inh no detg inconclusive
CCC(=O)OCC(=O)Nc1ccc2c(c1)OCO2	none
CCOC(=O)C1CCN(CC(=O)Nc2cc(S(=O)(=O)N3CCCCC3)ccc2Cl)CC1	none (no result: NS1 inh, CHX counter, Shiga inhibitor)
CC1(C)Cc2c(cnn2-c2ccccc2)C(NC(=O)CCCN2CCCC2=O)C1 (stereo not drawn)	AmpC detergent inconclusive
CCCC1CCC(=NNS(=O)(=O)c2ccc(C)c([N+](=O)[O-])c2)CC1 (stereo not drawn)	none
CCNC(=O)c1sc2cc(C)ccc2c1Cl	CHX counter 25.2, Shiga inhibitor 39.1
O=C(O)C(=O)/C(=C\c1ccc([N+](=O)[O-])cc1)c1ccc2ccccc2n1	CHX counter 27, Shiga inhibitor 49 (no result: NS1 inh)
CC(=O)c1cccc(NC(=O)CN2C(=O)c3ccccc3Sc3ncccc32)c1	none (no result: NS1 inh, CHX counter, AmpC inh no detg, Shiga inhibitor)
C=CCN1c2ccccc2C(=O)CS1(=O)=O	none (no result: NS1 inh, CHX counter, Shiga inhibitor)
CCOC(=O)C1CCCN(C(=O)c2cccs2)C1 (stereo not drawn)	none
CCCCNC(=O)Oc1cc(CCl)on1	AmpC detergent inconclusive (no result: NS1 inh)
N#Cc1nc(-c2ccco2)oc1N1CCCC1	AmpC detergent inconclusive
Fc1ccccc1NC(=S)Nc1cccc2cnccc12	none (no result: NS1 inh)
O=C(Nc1ccc2c(c1)OCCO2)C1CC(c2ccccc2Cl)=NO1 (stereo not drawn)	CHX counter 61, Shiga inhibitor 117
O=C(c1cc(-c2ccc(F)cc2)on1)N1CCCC1	CHX counter 50, Shiga inhibitor 66
COc1ccc2[nH]c3c(c2c1)CCC/C3=N\N	CHX counter 9.7
NC(=O)CSc1nc(-c2ccccc2Cl)ns1	CHX counter 45, Shiga inhibitor 19
CCOc1ccc(-c2cc3cc(OC)c(OC)cc3c(C)n2)cc1	AmpC detergent inconclusive (no result: NS1 inh)
Cn1c(Cl)c(C(=O)Nc2ccccc2)c2ccccc21	CHX counter 23, Shiga inhibitor 41
O=C(CC1S/C(=N/N=C2CCCCCC2)NC1=O)Nc1ccc(Br)cc1F (stereo not drawn)	none
O=C(Nc1ccc2c(c1)OCO2)C1CC(c2ccccc2O)=NO1 (stereo not drawn)	AmpC detergent inconclusive, CHX counter active
COc1ccc2nc3oc(C(=O)NCc4ccccc4OC)cc3cc2c1	none (no result: NS1 inh, CHX counter, AmpC inh no detg, Shiga inhibitor)
CCn1cc(C(=S)N2CCC(C(N)=O)CC2)c2ccccc21	AmpC detergent inconclusive (no result: NS1 inh)
Cc1cccc(C)c1NC(=O)/C(C#N)=C/c1ccsc1	none
O=C(COC(=O)C1CC1)Nc1ccc2c(c1)OCO2	CHX counter 36 (no result: NS1 inh)
CCOC(=O)C1CCCN(C(=O)c2cc(COc3ccc(C)nc3)on2)C1 (stereo not drawn)	CHX counter 51, Shiga inhibitor 73
CC(CC(=O)O)CC(=O)Nc1ccc(Br)cc1 (stereo not drawn)	none
C/C(=N\NC(=O)OC(C)(C)C)c1ccc(-n2ccnc2)cc1	AmpC detergent inconclusive (no result: NS1 inh)
O=C(c1cc(-c2ccc(O)cc2)on1)N1CCN(c2ccccc2)CC1	none
Cc1ccc(NS(=O)(=O)c2cc(OCC(N)=O)c(C)cc2Cl)cc1	AmpC detergent inconclusive
